The values that follow come from PubChem BioAssay (Tox21).

Molecules are shown by their SMILES. Several values for one entry are separate records, joined by “and”; a condition that tells them apart may be missing. Identical values can stand only once. Inconclusive results are not listed. Some compounds were tested as several samples or in several runs, with calls that do not always agree. Activity calls are given as the source filed them. Calls follow the shape of the dose curve; as a rule, active = well fitted curve in the direction sought with a large enough effect in the repeat runs; inconclusive = weak or mixed curves; inactive = no such curve, though single readings can be large; an effect the other way counts as inactive or inconclusive.

The target of assay [1] is Cytochrome P450 2C19 (Homo sapiens) (UniProt P33261). Kind of assay: Cytochrome P450 Family 2 Subfamily C Member 19 (CYP2C19) small molecule antagonists: luciferase reporter qHTS assay (AID 1671197). Also: nearly all actives have a fitted effect of over 65% in size. Also: potency is read from the fitted curve at half-maximal effect. The essentials: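 Enzyme-substrate mix with proluciferin substrate (P450-Glo CYP2C19 system) preincubated with compounds 10 min at room temperature; NADPH regeneration solution added, 37C for 1 h; detection reagent stops reaction, luminescence read after 20 min. Ketoconazole positive control.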

Assay [2] has as its target Cytochrome P450 2C9 (Homo sapiens) (UniProt P11712). The assay can be described thus: Cytochrome P450 Family 2 Subfamily C Member 9 (CYP2C9) small molecule antagonists: luciferase reporter qHTS assay (AID 1671198). Also: nearly all actives have a fitted effect of over 50% in size. Also: potency is read from the fitted curve at half-maximal effect. The essentials: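 CYP2C9 activity was measured with a P450-Glo proluciferin substrate. Enzyme–substrate mix was held with compound for 10 min at room temperature, then NADPH regeneration solution was added for 1 h at 37C. Luciferin product was read as luminescence.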
(A reporter such as luciferase makes a cellular process visible.)

The target in assay [3] is Cytochrome P450 1A2 (Homo sapiens) (UniProt P05177). The assay can be described thus: Cytochrome P450 Family 1 Subfamily A Member 2 (CYP1A2) small molecule antagonists: luciferase reporter qHTS assay (AID 1671199). Also: nearly all actives have a fitted effect of over 50% in size. Also: potency is read from the fitted curve at half-maximal effect. The essentials: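 Quantitative high-throughput format using the P450-Glo CYP1A2 system. Reaction initiated by NADPH regeneration solution, 1 h at room temperature, then stopped with detection reagent; luminescence measured 20 min later.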

Assay [4] addresses Voltage-gated inwardly rectifying potassium channel KCNH2 (Homo sapiens) (UniProt Q12809). Kind of assay: Human Ether-a-go-go-Related Gene (hERG) channel small molecule antagonists: fluorescence cell-based qHTS assay (AID 1671200).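 Also: hERG-expressing U2OS cells given a thallium stimulus after FluxOR II dye loading; series mostly up to about 77 µM; nearly all actives have a fitted effect of over 50% in size.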 The essentials:
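Fluorescence at 540 nm emission (480 nm excitation) was recorded kinetically for 2 min at 1-second intervals once the thallium-containing stimulus reached cells previously loaded with FluxOR II dye.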
For orientation: Block of hERG is tested as a sign of cardiac risk.

Assay [5] addresses Cytochrome P450 3A4 (Homo sapiens) (UniProt P08684). The assay can be described thus: Cytochrome P450 Family 3 Subfamily A Member 4 (CYP3A4) small molecule antagonists: luciferase reporter qHTS assay (AID 1671201). Also: nearly all actives have a fitted effect of over 50% in size. Also: potency is read from the fitted curve at half-maximal effect. The gist of the method: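 qHTS, 1536-well. CYP3A4 + proluciferin substrate, cpd 10 min RT → NADPH regen 1 h RT → detection reagent 20 min → luminescence (RLU). Ketoconazole positive control.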

Chain of Cytochrome P450 2C9 (Homo sapiens) (P11712 whole entry, looked up): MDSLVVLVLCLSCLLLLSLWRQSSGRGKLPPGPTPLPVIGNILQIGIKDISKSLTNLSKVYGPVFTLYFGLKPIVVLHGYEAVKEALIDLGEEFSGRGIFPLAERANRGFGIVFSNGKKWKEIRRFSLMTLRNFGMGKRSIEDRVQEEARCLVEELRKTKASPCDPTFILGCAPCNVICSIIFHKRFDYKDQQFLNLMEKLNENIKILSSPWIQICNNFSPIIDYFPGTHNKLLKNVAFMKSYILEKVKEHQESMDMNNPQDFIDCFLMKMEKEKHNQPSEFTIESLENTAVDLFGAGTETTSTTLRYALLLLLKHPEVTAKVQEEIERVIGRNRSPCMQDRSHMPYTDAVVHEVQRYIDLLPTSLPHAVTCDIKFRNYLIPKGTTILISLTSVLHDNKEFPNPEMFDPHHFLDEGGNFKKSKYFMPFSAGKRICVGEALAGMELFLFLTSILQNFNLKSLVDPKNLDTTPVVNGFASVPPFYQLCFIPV
Chain of Cytochrome P450 2C19 (Homo sapiens) (P33261 whole entry, looked up): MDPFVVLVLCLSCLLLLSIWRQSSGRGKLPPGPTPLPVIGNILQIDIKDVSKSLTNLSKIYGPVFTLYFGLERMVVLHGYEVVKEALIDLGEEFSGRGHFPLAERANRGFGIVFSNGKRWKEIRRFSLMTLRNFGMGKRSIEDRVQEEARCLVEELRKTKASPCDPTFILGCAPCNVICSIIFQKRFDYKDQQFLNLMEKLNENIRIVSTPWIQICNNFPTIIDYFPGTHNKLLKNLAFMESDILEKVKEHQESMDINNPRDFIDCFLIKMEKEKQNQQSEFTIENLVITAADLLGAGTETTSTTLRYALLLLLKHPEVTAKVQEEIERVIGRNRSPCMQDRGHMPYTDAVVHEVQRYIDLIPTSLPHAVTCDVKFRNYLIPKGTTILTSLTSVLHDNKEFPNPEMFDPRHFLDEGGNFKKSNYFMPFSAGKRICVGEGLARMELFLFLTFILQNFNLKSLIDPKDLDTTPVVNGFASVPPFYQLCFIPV
Chain of Cytochrome P450 1A2 (Homo sapiens) (P05177 whole entry, looked up): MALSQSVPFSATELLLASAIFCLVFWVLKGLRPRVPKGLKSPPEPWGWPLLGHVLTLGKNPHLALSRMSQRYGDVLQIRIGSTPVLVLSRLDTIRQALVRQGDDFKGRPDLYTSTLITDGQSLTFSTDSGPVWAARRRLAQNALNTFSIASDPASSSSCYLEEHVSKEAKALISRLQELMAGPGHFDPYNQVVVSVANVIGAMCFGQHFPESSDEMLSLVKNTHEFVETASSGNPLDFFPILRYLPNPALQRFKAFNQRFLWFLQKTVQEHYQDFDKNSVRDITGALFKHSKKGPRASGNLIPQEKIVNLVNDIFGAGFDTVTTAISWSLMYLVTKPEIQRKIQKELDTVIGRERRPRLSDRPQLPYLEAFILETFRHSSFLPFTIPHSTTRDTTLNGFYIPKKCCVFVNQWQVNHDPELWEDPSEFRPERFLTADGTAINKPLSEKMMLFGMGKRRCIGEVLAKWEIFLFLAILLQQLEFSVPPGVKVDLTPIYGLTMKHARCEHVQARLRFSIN
Chain of Voltage-gated inwardly rectifying potassium channel KCNH2 (Homo sapiens) (Q12809 whole entry, looked up): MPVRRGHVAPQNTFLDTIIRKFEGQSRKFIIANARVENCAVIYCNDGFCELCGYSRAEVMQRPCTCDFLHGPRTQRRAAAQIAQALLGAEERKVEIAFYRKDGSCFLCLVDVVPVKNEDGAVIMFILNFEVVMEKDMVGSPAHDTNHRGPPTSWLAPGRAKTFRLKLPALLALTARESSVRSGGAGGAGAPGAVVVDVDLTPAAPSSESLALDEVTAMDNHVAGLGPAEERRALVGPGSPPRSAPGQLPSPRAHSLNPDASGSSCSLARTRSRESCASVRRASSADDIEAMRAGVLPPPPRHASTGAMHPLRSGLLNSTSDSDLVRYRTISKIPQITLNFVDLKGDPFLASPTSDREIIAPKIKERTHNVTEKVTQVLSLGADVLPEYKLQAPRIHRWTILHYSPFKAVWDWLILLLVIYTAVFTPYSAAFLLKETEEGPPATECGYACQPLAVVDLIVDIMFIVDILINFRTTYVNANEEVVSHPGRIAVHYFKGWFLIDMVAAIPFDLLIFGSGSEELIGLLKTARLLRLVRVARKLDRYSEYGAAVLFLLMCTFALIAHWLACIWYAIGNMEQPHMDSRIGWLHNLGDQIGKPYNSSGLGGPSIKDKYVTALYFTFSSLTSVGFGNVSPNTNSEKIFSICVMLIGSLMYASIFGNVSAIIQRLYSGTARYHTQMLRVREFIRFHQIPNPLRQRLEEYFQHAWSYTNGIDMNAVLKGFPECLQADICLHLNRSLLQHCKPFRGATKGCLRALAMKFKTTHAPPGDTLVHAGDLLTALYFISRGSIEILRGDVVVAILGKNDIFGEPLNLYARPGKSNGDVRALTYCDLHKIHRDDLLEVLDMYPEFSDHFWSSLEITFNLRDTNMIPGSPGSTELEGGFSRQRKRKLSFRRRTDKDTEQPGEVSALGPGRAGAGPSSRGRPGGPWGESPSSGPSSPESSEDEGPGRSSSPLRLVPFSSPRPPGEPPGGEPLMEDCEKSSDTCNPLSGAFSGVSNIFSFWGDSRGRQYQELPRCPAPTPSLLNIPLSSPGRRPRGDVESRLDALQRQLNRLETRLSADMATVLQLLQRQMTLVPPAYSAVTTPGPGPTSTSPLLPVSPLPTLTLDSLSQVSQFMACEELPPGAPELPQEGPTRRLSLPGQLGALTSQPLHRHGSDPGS
Chain of Cytochrome P450 3A4 (Homo sapiens) (P08684 whole entry, looked up): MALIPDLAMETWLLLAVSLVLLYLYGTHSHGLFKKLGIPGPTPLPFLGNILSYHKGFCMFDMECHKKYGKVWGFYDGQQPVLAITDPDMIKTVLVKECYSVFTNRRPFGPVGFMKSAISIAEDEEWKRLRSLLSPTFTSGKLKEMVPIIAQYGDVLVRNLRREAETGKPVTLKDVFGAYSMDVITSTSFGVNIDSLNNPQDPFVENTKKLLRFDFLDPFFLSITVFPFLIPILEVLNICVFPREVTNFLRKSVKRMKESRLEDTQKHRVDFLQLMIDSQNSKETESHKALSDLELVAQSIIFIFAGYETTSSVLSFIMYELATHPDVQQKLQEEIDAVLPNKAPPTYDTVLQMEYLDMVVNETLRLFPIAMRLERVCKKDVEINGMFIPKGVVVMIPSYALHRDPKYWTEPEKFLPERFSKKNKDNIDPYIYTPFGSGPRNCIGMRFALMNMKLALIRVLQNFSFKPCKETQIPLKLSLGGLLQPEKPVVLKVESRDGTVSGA

As to `COc1c(Cl)c(Cl)c(Cl)c(Cl)c1Cl`, the Potency result in assay [1], in assay [2] and in assay [4] was “inactive” throughout. The Potency in assay [3] is 28.4 µM (active) and 5.03 µM (active).

For `Cc1c(OCC(F)(F)F)ccnc1CS(=O)c1nc2ccccc2[nH]1` (configuration not stated), the Potency in assay [1] is 5.64 µM (active) and 3.89 µM (active); in assay [2] it was 35.6 µM (active) and 12.3 µM (active); in assay [3], 31.7 µM (active) and 13.8 µM (active). Further, the Potency entry in assay [4] is “inactive”.

As to `O=C(c1ccccc1)c1ccccc1O`, the Potency in assay [1] is 3.65 µM (active) and 22.4 µM (active); in assay [2], 40.9 µM (active) and 63.3 µM (active); in assay [3], 11.5 µM (active) and 15.9 µM (active). Besides, the Potency result in assay [4] is “inactive”.

`Cc1c(C(N)=O)cc([N+](=O)[O-])cc1[N+](=O)[O-]`: the Potency result in assay [1], in assay [2], in assay [3], in assay [4] and in assay [5] was “inactive” throughout.

As to `CC1=CC2C3CC(C=C3C)C2C1` (configuration not stated), the Potency entry in assay [1] was “inactive and 39.9 µM (active)”; in assay [5], “inactive and 12.6 µM (active)”. Further, the Potency entry in assay [2], in assay [3] and in assay [4] was “inactive” throughout.

Turning to `O=C1OC2(c3cc(Br)c(O)c(Br)c3Oc3c2cc(Br)c(O)c3Br)c2c(Cl)c(Cl)c(Cl)c(Cl)c21`, the Potency is 38.4 µM (active) in assay [1]; 10 µM (active) and 17.2 µM (active) in assay [2]; 12.6 µM (active) in assay [3]; 71.1 µM (active) and inactive in assay [5]. Moreover, the Potency entry in assay [4] was “inactive”.

For the compound `CCC(C)(O)CCCC(C)C` (configuration not stated), the Potency entry in assay [1], in assay [2], in assay [3], in assay [4] and in assay [5] was “inactive” each time.

As to `CCCCC(CC)COC(=O)c1ccc(N(C)C)cc1` (configuration not stated), the Potency in assay [1] is 40.1 µM (active) and 20 µM (active) and 6.92 µM (active); in assay [2], 31.9 µM (active) and 17.8 µM (active) and 15.5 µM (active); in assay [3], 12.7 µM (active) and 7.1 µM (active) and 4.56 µM (active). Besides, the Potency result in assay [4] and in assay [5] was “inactive” each time.

As to `O=C(O)c1ccccc1Nc1cccc(C(F)(F)F)c1`, the Potency entry in assay [1], in assay [4] and in assay [5] was “inactive” in each case. Besides, the Potency was 63.3 µM (active) in assay [2] and 35.6 µM (active) in assay [3].

For the compound `CC(C(=O)O)c1cccc(C(=O)c2ccccc2)c1` (configuration not stated), the Potency in assay [1] is 39.9 µM (active); in assay [2] it was 31.7 µM (active) and 30.9 µM (active); in assay [3], “inactive and 24.5 µM (active)”. Besides, the Potency result in assay [4] and in assay [5] was “inactive” throughout.

For the compound `C[C@]12CCC(=O)C=C1CC[C@@H]1[C@@H]2C(=O)C[C@@]2(C)[C@H]1CC[C@]2(O)C(=O)CO`, in assay [1], the Potency is 25.2 µM (active). Further, the Potency entry in assay [2], in assay [3], in assay [4] and in assay [5] was “inactive” in each case.

For `CC(=O)C1(C)CC2=C(CCCC2(C)C)CC1C` (configuration not stated), the Potency result in assay [1], in assay [2], in assay [3], in assay [4] and in assay [5] was “inactive” throughout.

As to `O=C(OCc1ccccc1)c1ccccc1O`, the Potency is 5.6 µM (active) and 17.8 µM (active) in assay [1]; 35.6 µM (active) in assay [2]; 31.5 µM (active) and 28.3 µM (active) in assay [3]. Further, the Potency result in assay [4] and in assay [5] was “inactive” throughout.

`C=CC(C)(CCC=C(C)C)OC(C)=O` (configuration not stated): the Potency entry is “inactive and 17.8 µM (active)” in assay [1]; “inactive and 35.6 µM (active)” in assay [2]; “inactive and 28.3 µM (active)” in assay [5]. The Potency result in assay [3] and in assay [4] was “inactive” in each case.

As to `CCCCOCCOCCO`, the Potency result in assay [1], in assay [2], in assay [3], in assay [4] and in assay [5] was “inactive” throughout.

On to `NNc1ccc(C(=O)O)cc1`, for which the Potency in assay [1] was 32.1 µM (active) and 40.3 µM (active); in assay [2], 10.2 µM (active); in assay [3] it was 32.1 µM (active) and 32 µM (active). Moreover, the Potency entry in assay [4] and in assay [5] was “inactive” each time.

On to `CC(=O)c1ccccn1`, for which the Potency in assay [1] was 20.2 µM (active) and inactive; in assay [3], 64 µM (active) and inactive. In addition, the Potency result in assay [2], in assay [4] and in assay [5] was “inactive” each time.

Take `O=C(c1ccccc1)c1ccc(O)cc1O`: the Potency in assay [1] is 9.11 µM (active) and 22.4 µM (active); in assay [2] it was 57.5 µM (active) and 39.9 µM (active); in assay [3], 25.7 µM (active) and 31.7 µM (active); in assay [5], 14.4 µM (active) and 25.2 µM (active). For the same compound, in assay [4], the Potency result was “inactive”.

On to `Clc1nc(Cl)c(Cl)c(Cl)c1Cl`, for which, in assay [1], the Potency was 31.9 µM (active). Also, the Potency entry in assay [2], in assay [3], in assay [4] and in assay [5] was “inactive” throughout.

In the case of `OCCO`, the Potency entry in assay [1], in assay [2], in assay [3], in assay [4] and in assay [5] was “inactive” each time.

As to `CCCCC/C=C/C=C/C=O`, the Potency was 31.4 µM (active) and 39.9 µM (active) in assay [1]; 35.6 µM (active) in assay [2]; “inactive and 71 µM (active)” in assay [3]; “inactive and 39.9 µM (active)” in assay [5]. Moreover, the Potency result in assay [4] was “inactive”.
